For 5 molecules, composite z-score, composite Z-score and z-score results are on record in PubChem BioAssay.

The structures appear in SMILES notation. Calls of active or inactive are those of the source.

In test [1] the target is Albumin (Bos taurus) (UniProt P02769). Description: compounds binding labelled BSA control protein – biochemical, small-molecule microarray, Alexa647 label, 635/667 nm fluorescence, artefact control for SMM control protein annotation, profiling panel (AID 1118).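 Further: score merges 667 nm emission intensity and signal-to-noise per printed compound spot.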 Particulars: BSA-A647 binding, fluorescence 635 nm, higher = more signal.
Test [2] is described as follows: probe aXIP binding to arrayed compounds – biochemical, NeuroSMM set, 635/667 nm fluorescence, primary screen (AID 1119).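 Further: probe is the protein aXip251-270 applied at 1 µg/mL to compound-printed slides; binding of probe to printed compounds measured as 667 nm fluorescence plus signal to noise.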 Particulars: small-molecule microarray, higher = more signal, called active from +8 up or from −8 down.
Test [3] can be described thus: probe aNOTCH3 binding on compound microarray – biochemical, small-molecule microarray, 635/667 nm fluorescence, primary screen (AID 1120).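 Further: probe is a biotin-tagged antibody raised against NOTCH3 rather than NOTCH3 protein; score merges spot fluorescence near 667 nm with spot signal to noise.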 The conditions noted are these: higher = more signal.
Test [4] is described as follows: probe aNOTCH2 binding on compound microarray – biochemical, small-molecule microarray, 635/667 nm fluorescence, primary screen (AID 1121).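 Further: score merges feature fluorescence read at 667 nm with its signal to noise.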 The conditions noted are these: higher = more signal.
Test [5] concerns the target Carbonic anhydrase 2 (Homo sapiens) (UniProt P00918). Description: compounds binding carbonic anhydrase 2 – biochemical, small-molecule microarray, Alexa647-labelled CAII, profiling panel (AID 1122). The conditions noted are these: CAII-A647 binding fluorescence, higher = more signal.
A short description of test [6]: COS7 lysate on small-molecule microarray, probe aHis, 635 nm (AID 1123).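 Further: z-score combines 667nm fluorescence intensity with signal-to-noise per printed compound spot.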 Particulars: COS7 cell lysate, fluorescence, higher = more signal.
Test [7] in a line: probe aLAP1 signal on lysate-treated microarray – cell lysate, small-molecule microarray, COS7 lysate, primary screen (AID 1124).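 Further: lysate comes from COS7 cells expressing LAP1 and is applied at 0.3 µg/mL; score merges spot fluorescence near 667 nm with signal-to-noise over triplicate slides.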 The conditions noted are these: probe aLAP1, fluorescence, higher = more signal.
For test [8], the system named is Sam68 (KHDRBS1). Description: compounds binding KHDRBS1 protein – biochemical, small-molecule microarray, 635 nm fluorescence, primary screen (AID 1125).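 Further: score merges 667 nm channel intensity with signal to noise over triplicate slides.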 The conditions noted are these: higher = more signal.
Test [9] deals with Chordin-like protein 2 (CHRDL2). Description: compounds binding chordin-like 2 – biochemical, small-molecule microarray, 635 nm fluorescence, primary screen (AID 1126).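 Further: printed compound slides probed with Chrdl2 protein at 4 µg/mL for 1 h at 4 C; score merges 667 nm emission intensity with signal to noise over three replicate slides.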 The conditions noted are these: fluorescence 635 nm, higher = more signal.
Test [10] has as its target Concanavalin-A (Canavalia ensiformis) (UniProt P02866). Description: compounds binding concanavalin A lectin – biochemical, small-molecule microarray, Alexa647 label, 635 nm, artefact control for SMM control protein annotation, primary screen (AID 1127).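 Further: z combines 667 nm emission intensity with signal-to-noise across three replicate slides.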 The conditions noted are these: ConA-A647 binding fluorescence, higher = more signal.
Test [11] can be described thus: compounds binding Alexa647 anti-His antibody – biochemical, small-molecule microarray, 635 nm fluorescence, artefact control for SMM control protein annotation, primary screen (AID 1128).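 Further: score merges feature fluorescence with signal-to-noise for each printed compound spot.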 Particulars: higher = more signal.
Test [12] relates to Human papillomavirus type 1a E7 protein (residues 1-88). Description: HPV1a E7 small-molecule binders, primary screen, biochemical, small-molecule microarray, residues 1-88, 635 nm (AID 1129). The conditions noted are these: small-molecule microarray binding, fluorescence 635 nm; higher = more signal.
The target of test [13] is Focal adhesion kinase 1 (Homo sapiens) (UniProt Q05397). Description: PTK2 protein binding on printed compound slides – biochemical, small-molecule microarray, 635/667 nm fluorescence, BSA, DTT, primary screen (AID 1130).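 Further: composite of spot emission at 667 nm and signal to noise over triplicate slides.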 Particulars: 635 nm fluorescence, higher = more signal.
The test system of test [14] is Fibrinogen (Alexa647-labelled). Description: Alexa647-fibrinogen binding to printed small molecules – biochemical, small-molecule microarray, 635/667 nm fluorescence, artefact control for SMM control-protein annotation, profiling panel (AID 1131).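 Further: z-score merges 667 nm fluorescence with per-spot signal-to-noise over triplicate slides.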 Particulars: fibrinogen-A647 binding fluorescence, higher = more signal.
The target of test [15] is Follistatin (Homo sapiens) (UniProt P19883). Description: FST protein binding to printed compounds – biochemical, small-molecule microarray, 635/667 nm fluorescence, primary screen (AID 1132). Particulars: 635 nm fluorescence, higher = more signal.
Test [16] has as its target Fibroblast growth factor 2 (Homo sapiens) (UniProt P09038). Description: basic fibroblast growth factor binding to printed compounds – biochemical, small-molecule microarray, 635/667 nm fluorescence, primary screen (AID 1133). Particulars: FGF2, fluorescence 635/667, higher = more signal.
Test [17] can be described thus: JC-1 mitochondrial potential readout, lung cancer cells – cell-based, A549, JC-1 fluorescence, basal, 24 h, 100 nL, profiling panel (AID 1138).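 Further: A549 lung adenocarcinoma cells under basal conditions with no added stimulus; test concentration not given here.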 Particulars: higher = more signal.
Test [18] deals with Lefty1. Description: Lefty1 protein binding to printed compounds – biochemical, small-molecule microarray, 635/667 nm fluorescence, primary screen (AID 1139). The conditions noted are these: fluorescence 635/667, higher = more signal.
Test [19] has as its system wheat germ agglutinin (Triticum aestivum), Alexa647-labelled. Description: Alexa647-WGA lectin binding to printed small molecules – biochemical, small-molecule microarray, 635/667 nm fluorescence, artefact control for SMM control-protein annotation, profiling panel (AID 1140).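 Further: score merges 667 nm feature emission with signal to noise over triplicate slides.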 The conditions noted are these: WGA-A647 binding, 635 nm fluorescence, higher = more signal.
For test [20], the target named is Luciferin 4-monooxygenase (Photinus pyralis) (UniProt P08659). Description: inhibition of purified Photinus pyralis luciferase – biochemical, luminescence, purified enzyme, 2006 set, primary screen (AID 1141).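 Further: cell-free assay with purified firefly luciferase at 100 ng per well in PBS; test concentration not given here.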 The conditions noted are these: purified firefly luciferase, SteadyGlo luminescence, 30 min; higher = more signal, called active from +8 up or from −8 down.
Sequence of Luciferin 4-monooxygenase (Photinus pyralis) (P08659 whole entry, looked up): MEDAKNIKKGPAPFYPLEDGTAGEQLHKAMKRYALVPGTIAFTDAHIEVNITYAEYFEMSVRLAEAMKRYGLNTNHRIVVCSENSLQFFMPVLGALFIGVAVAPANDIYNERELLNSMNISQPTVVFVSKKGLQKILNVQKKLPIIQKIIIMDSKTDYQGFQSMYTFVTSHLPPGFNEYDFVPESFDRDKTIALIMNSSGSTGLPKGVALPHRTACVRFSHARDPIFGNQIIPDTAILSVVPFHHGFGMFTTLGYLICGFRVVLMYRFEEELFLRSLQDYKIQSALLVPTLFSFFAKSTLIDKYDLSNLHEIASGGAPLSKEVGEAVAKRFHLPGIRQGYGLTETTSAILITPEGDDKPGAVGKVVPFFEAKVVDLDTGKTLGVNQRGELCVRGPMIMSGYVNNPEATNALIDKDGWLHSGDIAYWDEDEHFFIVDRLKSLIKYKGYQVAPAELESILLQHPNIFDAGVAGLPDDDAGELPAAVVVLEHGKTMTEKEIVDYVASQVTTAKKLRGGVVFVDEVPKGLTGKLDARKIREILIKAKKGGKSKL

Sequence of Focal adhesion kinase 1 (Homo sapiens) (Q05397 whole entry, looked up): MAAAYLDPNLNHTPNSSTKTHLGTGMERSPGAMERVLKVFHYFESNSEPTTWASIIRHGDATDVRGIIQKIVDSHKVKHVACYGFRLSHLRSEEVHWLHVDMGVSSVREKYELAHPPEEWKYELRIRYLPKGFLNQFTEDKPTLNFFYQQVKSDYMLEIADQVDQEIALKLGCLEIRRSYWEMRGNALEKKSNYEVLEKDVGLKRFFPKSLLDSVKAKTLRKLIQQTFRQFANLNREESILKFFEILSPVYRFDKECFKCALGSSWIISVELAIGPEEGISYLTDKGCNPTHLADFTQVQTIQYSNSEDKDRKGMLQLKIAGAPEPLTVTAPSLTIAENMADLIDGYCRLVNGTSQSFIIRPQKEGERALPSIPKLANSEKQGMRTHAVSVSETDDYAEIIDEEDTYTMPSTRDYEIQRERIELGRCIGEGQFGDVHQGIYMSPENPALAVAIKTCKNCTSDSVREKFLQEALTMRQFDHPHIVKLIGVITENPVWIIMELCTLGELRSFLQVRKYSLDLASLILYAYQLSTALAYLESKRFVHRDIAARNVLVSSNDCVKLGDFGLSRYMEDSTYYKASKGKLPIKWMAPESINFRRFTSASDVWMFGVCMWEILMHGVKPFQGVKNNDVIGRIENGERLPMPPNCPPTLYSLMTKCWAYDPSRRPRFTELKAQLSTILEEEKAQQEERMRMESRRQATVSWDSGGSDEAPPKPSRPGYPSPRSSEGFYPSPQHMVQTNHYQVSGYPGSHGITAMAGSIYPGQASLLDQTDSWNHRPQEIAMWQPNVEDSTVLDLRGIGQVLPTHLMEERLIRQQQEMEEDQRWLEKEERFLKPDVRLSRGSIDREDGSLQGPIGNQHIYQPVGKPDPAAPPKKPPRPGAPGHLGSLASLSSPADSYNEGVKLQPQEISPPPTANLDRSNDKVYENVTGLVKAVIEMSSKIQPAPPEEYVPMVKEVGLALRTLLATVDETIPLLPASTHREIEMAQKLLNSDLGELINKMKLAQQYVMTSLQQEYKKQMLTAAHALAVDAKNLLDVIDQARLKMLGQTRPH
Sequence of Fibroblast growth factor 2 (Homo sapiens) (P09038 whole entry, looked up): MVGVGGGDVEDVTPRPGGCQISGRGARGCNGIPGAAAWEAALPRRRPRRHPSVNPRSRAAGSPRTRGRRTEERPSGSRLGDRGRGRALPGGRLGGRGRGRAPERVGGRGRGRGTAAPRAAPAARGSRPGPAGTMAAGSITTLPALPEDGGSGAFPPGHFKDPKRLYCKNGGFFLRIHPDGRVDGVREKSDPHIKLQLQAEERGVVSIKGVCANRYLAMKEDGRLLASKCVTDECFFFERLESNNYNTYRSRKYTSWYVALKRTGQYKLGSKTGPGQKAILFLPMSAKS
Sequence of Follistatin (Homo sapiens) (P19883 whole entry, looked up): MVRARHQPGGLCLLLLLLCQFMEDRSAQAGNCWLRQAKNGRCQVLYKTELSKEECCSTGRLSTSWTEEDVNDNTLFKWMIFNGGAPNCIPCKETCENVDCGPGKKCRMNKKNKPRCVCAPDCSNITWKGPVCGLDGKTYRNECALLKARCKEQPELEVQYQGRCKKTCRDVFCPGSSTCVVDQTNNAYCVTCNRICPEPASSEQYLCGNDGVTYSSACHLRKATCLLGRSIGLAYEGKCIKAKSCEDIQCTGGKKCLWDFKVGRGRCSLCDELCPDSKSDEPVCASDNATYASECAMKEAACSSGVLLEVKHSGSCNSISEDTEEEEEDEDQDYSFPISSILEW
Sequence of Albumin (Bos taurus) (P02769 whole entry, looked up): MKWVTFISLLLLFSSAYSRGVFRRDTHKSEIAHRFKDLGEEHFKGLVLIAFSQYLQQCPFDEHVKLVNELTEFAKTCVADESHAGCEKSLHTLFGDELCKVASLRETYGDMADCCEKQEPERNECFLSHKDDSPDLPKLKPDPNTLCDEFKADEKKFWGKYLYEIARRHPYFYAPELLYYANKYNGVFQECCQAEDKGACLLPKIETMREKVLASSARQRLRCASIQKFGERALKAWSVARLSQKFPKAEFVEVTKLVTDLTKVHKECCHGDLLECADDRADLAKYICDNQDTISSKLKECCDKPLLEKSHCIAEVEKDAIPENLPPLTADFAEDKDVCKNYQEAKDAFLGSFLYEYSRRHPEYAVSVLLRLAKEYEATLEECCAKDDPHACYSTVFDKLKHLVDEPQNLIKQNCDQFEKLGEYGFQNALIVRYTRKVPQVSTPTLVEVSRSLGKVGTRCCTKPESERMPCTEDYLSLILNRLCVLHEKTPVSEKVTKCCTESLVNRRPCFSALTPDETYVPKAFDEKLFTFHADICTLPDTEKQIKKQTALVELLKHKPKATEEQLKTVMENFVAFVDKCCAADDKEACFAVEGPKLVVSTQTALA
Sequence of Concanavalin-A (Canavalia ensiformis) (P02866 whole entry, looked up): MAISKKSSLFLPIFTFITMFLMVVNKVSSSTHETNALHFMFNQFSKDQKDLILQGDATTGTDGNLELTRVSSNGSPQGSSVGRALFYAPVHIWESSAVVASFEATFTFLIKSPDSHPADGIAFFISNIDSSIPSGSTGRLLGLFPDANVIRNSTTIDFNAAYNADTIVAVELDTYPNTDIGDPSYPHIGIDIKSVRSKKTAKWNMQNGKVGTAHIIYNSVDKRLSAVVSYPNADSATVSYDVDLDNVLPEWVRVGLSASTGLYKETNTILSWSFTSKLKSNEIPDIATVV

On to `C=CCOC(=O)[C@H]1[C@@H]2C(=O)O[C@@H](c3ccccc3)[C@@H](c3ccccc3)N2[C@@H](c2ccc(OCCOC(=O)[C@H]3C[C@H]4C(=O)N5CCC[C@H]5C(=O)N4[C@H]3c3cccc(OCCO)c3)cc2)[C@]12C(=O)Nc1ccccc12`, for which the composite z-score in [1] was -0.592; in [3], -0.0647; in test [4], -0.0424; in test [5], 0.466; in test [6] it was 2.31; in test [7] it was -0.103. In addition, the composite z-score is 1.31 in test [8]; 1.37 in [9]; 0.96 in [10]; 1.34 in test [11]; 1.16 in test [12]; 0.903 in test [13]. For the same molecule, the composite z-score was determined as 0.47 in [14]; 1.34 in [15]; 1.57 in [16]; 0.628 in test [18]; 0.828 in [19]. For the same molecule, the composite Z-score in [2] was 1.51 (inactive). Further, the results for the z-score in test [17] and in [20] were -0.851 and -1.23 (inactive), respectively.

Take `CC(C)(C)OC(=O)CC[C@]1(C(=O)NCc2ccccc2)COC(c2ccc(OCCCO)cc2)=N1`: the composite z-score came out at 0.875 in [1]; 0.0128 in test [3]; 0.0377 in test [4]; 0.673 in [5]; 2.41 in test [6]; 1.49 in test [7]. Also, the composite z-score in test [8] was 1.25; in test [9], -1.45; in test [10], 0.255; in test [11], -0.518; in test [12], 1.25; in test [13], 0.444. The composite z-score is 0.694 in [14]; -0.0444 in [15]; -1.04 in test [16]; -0.986 in test [18]; 1.33 in [19]. In test [2], the composite Z-score is 0.603 (inactive). Moreover, the z-score was 0.695 in test [17] and -0.714 (inactive) in test [20].

Take `CC(CO)N1C(=O)[C@@H]2C3C(=O)OCCC/C=C\[C@H]3OC23C=CCN(Cc2ccccc2)C(=O)[C@@H]13` (stereo not given in full): the composite z-score in test [1] was -0.656; in [3], -0.189; in test [4], -0.177; in test [5], 0.866; in test [6] it was -0.255; in test [7] it was -0.285. The composite z-score is -0.164 in test [8]; -1.64 in test [9]; -2.2 in [10]; -1.18 in [11]; -1.47 in test [12]; -0.55 in test [13]. Further, the composite z-score is -1.52 in test [14]; -0.742 in [15]; -0.426 in [16]; -0.532 in test [18]; -1.54 in [19]. Also, the composite Z-score in [2] was -0.427 (inactive). In addition, the z-score is 0.935 in [17] and -1.56 (inactive) in [20].

`C=CCC(OC(C)=O)[C@@H]1[C@@H](N(Cc2ccc(-c3cccc(C(F)(F)F)c3)o2)C(=O)c2ccc(-c3ccccc3)cc2)c2cc(OCCCO)ccc2N1C(=O)Cc1ccc(OC)cc1` (stereo not given in full): the composite z-score in test [1] is -0.84; in [3] it was -0.0647; in [4] it was -0.0832; in [5], -0.149; in test [6], -0.249; in test [7], -0.231. For the same molecule, the composite z-score is -0.836 in test [8]; -0.0712 in test [9]; -1.26 in [10]; -0.729 in [11]; 0.0685 in test [12]; -0.0642 in test [13]. For the same molecule, the composite z-score in test [14] is -0.407; in test [15], 0.451; in [16], -0.196; in [18], -0.128; in [19], 0.15. Also, in test [2], the composite Z-score is 0.298 (inactive). Moreover, the results for the z-score in test [17] and in test [20] were 1.65 and -0.626 (inactive), respectively.

Take `COc1ccc(C#Cc2ccc3c(c2)[C@]2(C(=O)N3)[C@H](c3ccc(O)cc3)N3[C@H](c4ccccc4)[C@H](c4ccccc4)OC(=O)[C@H]3[C@@H]2C(N)=O)cc1`: the composite z-score in test [1] was -0.524; in test [3], -0.299; in test [4], -0.147; in test [5], 0.662; in [6], 1.25; in test [7] it was 0.0742. The composite z-score was 0.278 in test [8]; -1.54 in [9]; -0.211 in test [10]; 2.17 in test [11]; -0.0669 in test [12]; 0.627 in test [13]. The composite z-score in test [14] was -0.063; in test [15], -0.482; in test [16], -0.617; in test [18], -0.9; in [19] it was -0.0907. The composite Z-score in test [2] was 1.08 (inactive). The z-score in test [17] was -1.59; in test [20], -1.44 (inactive).
